Screens from PubChem.
tim23-1 inh – growth inhibitors of tim23-1 mutant yeast; S. cerevisiae tim23-1 growth, BacTiter-Glo luminescence, 24 h; inhibition, % at 20 µM; 330,000 compounds, 1.3% hits;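 active means growth inhibition of the mutant yeast at or above 50%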;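 further: temperature-sensitive mutant grown at 25 °C; plate controls were DMSO-treated mutant yeast for no effect and medium wells lacking yeast for full effect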
tim10-1 inh – inhibits growth of tim10-1 mutant yeast. S. cerevisiae tim10-1 ts strain growth, BacTiter-Glo, 24 h. inhibition, % at 20 µM. 330,000 compounds, 2.2% hits;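 active means inhibition of at least 40%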;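 further: mutant grown at 25 °C; 0% = DMSO wells with yeast and 100% = wells holding no yeast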
PfHsp90 set2 – growth inhibition of yeast expressing Plasmodium Hsp90. S. cerevisiae expressing PfHsp90, BacTiter-Glo ATP, 48 h; yeast lacking PDR1 and PDR3 efflux regulators. inhibition, % at 9.4 µM. 310,000 compounds, 0.32% hits;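 active means every replicate shows inhibition above about 80%, whatever the replicate mean, limit read from the data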;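 further: 0% = DMSO neutral controls and 100% = 20 µM radicicol positive controls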
TIM10 inh – TIM10 yeast growth inhibition; S. cerevisiae TIM10 strain growth, BacTiter-Glo luminescence, 24 h; inhibition, % at 10 µM; 330,000 compounds, 1.4% hits;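 active means inhibition of 40% or more at the single tested concentration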;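 further: wild-type TIM10 isogenic control strain grown at permissive 25 °C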
SKKanGAS inh – inhibitors of SKKanGAS S. pyogenes growth in kanamycin (SK-promoter or general growth effect); BacTiter-Glo, 6 h; inhibition, % at 7.5 µM; 300,000 compounds, 1.3% hits;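 active means mean replicate score, as percent of positive control median, at least 50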;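 further: strain carries kanamycin resistance gene driven by streptokinase promoter and grows in 40 µg/ml kanamycin; loss of luminescence reflects streptokinase promoter inhibition or plain growth inhibition; 0% = median of DMSO wells and 100% = positive control at its reference dose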
ATG4B inh – ATG4B (human) cysteine protease inhibition; ATG4B cleavage of LC3-PLA2, NBD-HPC fluorescence, 1 h; AID 504462; inhibition, % at 8.33 µM; Q9Y4P1; 340,000 compounds, 0.51% hits; in the data active means inhibition above about 40%
Target sequence (Q9Y4P1 whole entry, looked up): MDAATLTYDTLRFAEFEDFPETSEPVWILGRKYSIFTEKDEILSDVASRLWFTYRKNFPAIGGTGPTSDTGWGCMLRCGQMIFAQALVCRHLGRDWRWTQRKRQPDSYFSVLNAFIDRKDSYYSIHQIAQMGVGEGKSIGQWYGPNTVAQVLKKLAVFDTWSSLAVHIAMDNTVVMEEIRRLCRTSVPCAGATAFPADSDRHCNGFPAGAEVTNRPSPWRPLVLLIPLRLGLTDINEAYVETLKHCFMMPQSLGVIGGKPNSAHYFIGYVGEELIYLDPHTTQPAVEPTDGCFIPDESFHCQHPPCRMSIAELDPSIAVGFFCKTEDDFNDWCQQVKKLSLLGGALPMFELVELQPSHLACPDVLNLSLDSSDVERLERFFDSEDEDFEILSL
tim10-1 conf – tim10-1 yeast growth inhibition, confirmed; shares compounds with tim10-1 inh; inhibition, % at 20 µM; S. cerevisiae tim10-1 ts strain growth, BacTiter-Glo, 24 h; 7,400 compounds, 56% hits; AID 463213;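 active means inhibition of yeast growth at or above a set limit in either of two repeat tests at 20 µM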;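 further: tim10-1 mutant grown at permissive 25 °C to find synthetic lethal compounds; 0% = DMSO yeast wells and 100% = medium wells without yeast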
* marks the source's active call; other numbers are inactive results; / = not tested or not shown. Rows were chosen to be rich in hits. Some 4.7% of all compounds tested hit in one or more screens of this group.

SMILES	tim23-1 inh	tim10-1 inh	PfHsp90 set2	TIM10 inh	SKKanGAS inh	ATG4B inh	tim10-1 conf
OCCC#Cc1c(-c2ccsc2)sc2ccccc12	0	46*	2	2	-4	6	28
COc1ccc([C@@H]2[C@@H]3C(=O)N(C(C)(C)C)C(=O)[C@@H]3[C@]3(CC(C)C)C(=O)N(c4cccc(F)c4)C(=O)N23)cc1	4	-8	12	7	3	-1	/
CC(=O)c1cccc(NC(=S)NC(=O)Cc2ccccc2)c1	29	46*	6	27	5	2	23
COc1ccc(S(=O)(=O)N2CCC(O)(c3ccc4c(c3)OCO4)CC2)cc1	4	10	/	11	7	6	/
COc1ccc(Cl)cc1NC(=O)CSc1nnc(COc2ccccc2)n1C	20	46*	-34	16	-12	5	17
CCNc1ccc(Br)cc(C(=O)/C=C/c2ccc(Cl)cc2)c1=O	25	13	12	24	3	22	/
Cc1ccc(C(=O)NNC(=S)NC(=O)COc2ccccc2)cc1	-28	-12	-4	-1	33	-9	/
CC(=O)NCCc1nc2ccccc2n1CCOc1ccccc1	3	3	15	-7	2	-9	/
CCCC(=O)NC(=S)Nc1ccc(Cl)cn1	47	45*	14	39	-1	-9	32*
C[C@H]1CN([C@@H](C)CO)C(=O)c2cccc(NC(=O)C3CC3)c2O[C@H]1CN(C)CC1CCCCC1	15	11	-12	-2	/	-4	/
CC(C)c1ccc(S(=O)(=O)N2CCN(CC(=O)c3ccc(O)c(O)c3)CC2)cc1	24	50*	-16	22	5	/	9
CCSC1(SCC)N=C(N)C2(C#N)C(c3ccc(OC)c(OC)c3OC)C12C#N (stereo not given)	14	61*	7	33	-10	-8	62*
C=CCn1c(N)c(C(=O)Nc2cccc(C)c2)c2nc3ccccc3nc21	11	61*	-10	28	51*	-23	49*
CCCNC(=S)Nc1ccc(Nc2ccccc2)cc1	25	42*	5	1	-5	-8	24
C(#Cc1c(-c2ccsc2)sc2ccccc12)c1ccsc1	36	23	1	20	/	10	/
COc1ccccc1-c1cnn2c(NCc3ccccc3)cc(C)nc12	18	19	-4	0	8	1	/
CC(C(=O)N1CCN(c2ccc(Cl)cc2)CC1)c1ncc(C(F)(F)F)cc1Cl (stereo not given)	30	43*	0	32	11	-6	9
Cc1ccc2c(c1)-c1c(ssc1=S)C(C)(C)N2C(=O)CSC1=NCCS1	33	43*	-7	29	-2	-9	38*
O=[N+]([O-])c1ccc(N=NNc2ccccc2)cc1	26	42*	-3	14	-3	-9	34*
CC(C)(C)n1nnnc1C(c1ccccc1F)N(Cc1ccco1)CC1CCCO1 (stereo not given)	48	41*	10	19	-5	1	22
COc1nc(NCc2cccnc2)nc(NC2CCCCC2)n1	-444	-15	21	-66	-11	3	/
O=C1C=C(c2cccc(Cl)c2)C[C@@H](c2ccc(Cl)cc2)C1	39	2	-15	10	/	5	/
CCn1c(=O)c(C(=O)NCc2ccc(OC)cc2)c(O)c2ccccc21	-19	-4	7	4	-8	-6	/
COc1cc2cc(/C=C/C(=O)c3ccco3)c(Cl)nc2cc1OC	49	36	-31	36	3	-22	/
O=S(=O)(Nc1cc(Cl)ccn1)c1ccc(Cl)cc1	36	42*	-11	3	1	2	23
Cc1cccc(NC(=O)c2cc(-c3ccco3)nc3ccccc23)n1	26	41*	-30	25	-8	-2	17
S=C(Nc1ccc(Cl)cc1)c1nc2ccccc2[nH]1	36	49*	-11	38	76*	0	36*
CCS(=O)(=O)N1CCN=C1SCc1cccc(F)c1	-6	1	0	-12	8	0	/
